According to PubChem BioAssay:
For part of these data: Potency and affinity values are given separately. Active and inactive are the calls of the source. Unless noted, how the calls were made is not given here.

Key:
[1] = antimalarial activity against Dd2 strain (AID 2302;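 active means growth inhibition above 50% at the single 2 µM test dose, taken to imply half-maximal potency below 2 µM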;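 further: 0% = DMSO untreated growth and 100% = chloroquine plus artemisinin killed control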); settings: P. falciparum Dd2 in RBCs, LDH growth readout, 72 h; at 2 µM; hits give high values
[2] = HepG2 cytotoxicity, primary screen, cytotoxicity control for P. falciparum antimalarial project, cell-based, ATP luminescence (AID 2303;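 active means inhibition above 50%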;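 further: 0% = DMSO wells and 100% = digitonin-killed cells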); settings: HepG2 viability, 24-48 h, at 10 µM, hits give high values
[3] = biological target: L-lactate dehydrogenase (Plasmodium falciparum (isolate CDC / Honduras)) (UniProt Q27743); assay: PfLDH activity inhibition – cell lysate, 3D7 strain, counter-screen for P. falciparum growth inhibition project (AID 2304);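 further: 0% = vehicle and 100% = reference inhibitor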; settings: P. falciparum 3D7 crude extract, LDH APAD/NBT absorbance; at 2 µM; hits give high values
[4] = inhibition of 3D7 malaria parasite growth – strain 3D7 (AID 2306);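 further: 0% = DMSO wells and 100% = chloroquine plus artemisinin control wells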; settings: P. falciparum 3D7 erythrocytic growth, LDH absorbance, 72 h; at 2 µM; hits give high values
[5] = biological target: Calcium-dependent protein kinase 1 (Plasmodium falciparum (isolate 3D7)) (UniProt P62344); assay: PfCDPK1 kinase inhibitors, biochemical, TCAMS library (AID 1159585; cut-off not given, nearly all actives have IC50 up to about 0.98 µM;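 further: inhibitors leave more ATP so luminescence rises with inhibition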); settings: recombinant PfCDPK1, Kinase-Glo ATP depletion luminescence
[6] = biological target: Plasmodium falciparum protein kinase 6 (PK6, PF3D7_1337100) (UniProt Q8IDW1); assay: PfPK6 kinase inhibitors, biochemical, TCAMS library (AID 1159586); settings: recombinant PfPK6, Kinase-Glo ATP depletion luminescence
[7] = biological target: Protein kinase 7 (PK7), Plasmodium falciparum 3D7 (PF3D7_0213400) (UniProt Q7YTF7); assay: inhibition of Plasmodium PK7 catalytic activity – biochemical, TCAMS antimalarial set, Kinase-Glo luminescence (AID 1159587); settings: recombinant PfPK7, Kinase-Glo ATP depletion luminescence
[8] = biological target: Calcium-dependent protein kinase 4 (Plasmodium falciparum (isolate 3D7)) (UniProt Q8IBS5); assay: PfCDPK4 kinase inhibitors, biochemical, TCAMS library (AID 1159588; cut-off not given, nearly all actives have IC50 up to about 0.91 µM); settings: recombinant PfCDPK4, Kinase-Glo ATP depletion luminescence
Chain of Calcium-dependent protein kinase 4 (Plasmodium falciparum (isolate 3D7)) (Q8IBS5 whole entry, looked up): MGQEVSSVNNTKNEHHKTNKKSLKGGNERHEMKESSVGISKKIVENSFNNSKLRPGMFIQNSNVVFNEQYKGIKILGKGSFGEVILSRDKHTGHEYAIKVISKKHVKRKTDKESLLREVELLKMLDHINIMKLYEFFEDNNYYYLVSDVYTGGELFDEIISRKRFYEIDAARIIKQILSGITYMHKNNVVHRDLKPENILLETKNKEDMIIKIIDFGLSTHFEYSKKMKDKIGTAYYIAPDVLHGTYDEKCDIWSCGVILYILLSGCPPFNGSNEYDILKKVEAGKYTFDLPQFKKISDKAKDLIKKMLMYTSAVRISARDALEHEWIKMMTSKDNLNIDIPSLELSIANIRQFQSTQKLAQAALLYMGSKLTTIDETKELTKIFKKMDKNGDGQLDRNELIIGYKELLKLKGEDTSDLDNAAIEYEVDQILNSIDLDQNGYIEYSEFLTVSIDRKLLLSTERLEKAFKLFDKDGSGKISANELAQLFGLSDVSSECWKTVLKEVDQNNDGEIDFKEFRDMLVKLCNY

Chain of Protein kinase 7 (PK7), Plasmodium falciparum 3D7 (PF3D7_0213400) (Q7YTF7 1-343): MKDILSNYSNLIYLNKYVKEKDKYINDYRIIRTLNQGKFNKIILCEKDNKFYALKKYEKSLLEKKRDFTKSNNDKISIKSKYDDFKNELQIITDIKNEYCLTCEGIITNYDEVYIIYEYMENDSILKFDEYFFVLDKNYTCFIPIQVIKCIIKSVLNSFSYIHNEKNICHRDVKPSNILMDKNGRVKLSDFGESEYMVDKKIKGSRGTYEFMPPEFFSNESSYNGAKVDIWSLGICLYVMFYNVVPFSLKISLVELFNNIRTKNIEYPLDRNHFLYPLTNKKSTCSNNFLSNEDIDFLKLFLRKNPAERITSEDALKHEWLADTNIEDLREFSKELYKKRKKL
Chain of Calcium-dependent protein kinase 1 (Plasmodium falciparum (isolate 3D7)) (P62344 whole entry, looked up): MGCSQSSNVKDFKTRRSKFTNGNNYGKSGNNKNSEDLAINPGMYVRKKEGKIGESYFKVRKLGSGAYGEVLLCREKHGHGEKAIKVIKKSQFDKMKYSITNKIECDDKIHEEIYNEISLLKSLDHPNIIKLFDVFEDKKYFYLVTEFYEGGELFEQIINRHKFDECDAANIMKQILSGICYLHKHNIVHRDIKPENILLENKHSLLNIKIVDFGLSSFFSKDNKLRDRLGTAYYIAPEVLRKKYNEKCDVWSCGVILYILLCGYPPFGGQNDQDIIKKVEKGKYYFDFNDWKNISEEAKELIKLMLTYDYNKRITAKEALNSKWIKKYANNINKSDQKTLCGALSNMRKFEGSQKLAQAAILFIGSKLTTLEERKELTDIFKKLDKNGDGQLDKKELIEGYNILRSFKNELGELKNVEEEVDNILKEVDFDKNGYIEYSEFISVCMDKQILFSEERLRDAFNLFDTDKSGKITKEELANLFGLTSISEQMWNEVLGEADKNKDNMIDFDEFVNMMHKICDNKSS
Chain of Plasmodium falciparum protein kinase 6 (PK6, PF3D7_1337100) (Q8IDW1 1-305): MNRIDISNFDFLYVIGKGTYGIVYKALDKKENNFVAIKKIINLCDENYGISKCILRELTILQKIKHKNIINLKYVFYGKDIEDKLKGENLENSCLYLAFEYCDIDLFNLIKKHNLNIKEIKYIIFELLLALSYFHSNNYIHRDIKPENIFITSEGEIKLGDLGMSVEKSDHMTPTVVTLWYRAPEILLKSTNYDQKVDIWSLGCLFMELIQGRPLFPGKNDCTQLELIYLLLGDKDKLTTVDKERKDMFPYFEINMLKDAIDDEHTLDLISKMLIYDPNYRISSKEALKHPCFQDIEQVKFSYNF
Chain of L-lactate dehydrogenase (Plasmodium falciparum (isolate CDC / Honduras)) (Q27743 whole entry, looked up): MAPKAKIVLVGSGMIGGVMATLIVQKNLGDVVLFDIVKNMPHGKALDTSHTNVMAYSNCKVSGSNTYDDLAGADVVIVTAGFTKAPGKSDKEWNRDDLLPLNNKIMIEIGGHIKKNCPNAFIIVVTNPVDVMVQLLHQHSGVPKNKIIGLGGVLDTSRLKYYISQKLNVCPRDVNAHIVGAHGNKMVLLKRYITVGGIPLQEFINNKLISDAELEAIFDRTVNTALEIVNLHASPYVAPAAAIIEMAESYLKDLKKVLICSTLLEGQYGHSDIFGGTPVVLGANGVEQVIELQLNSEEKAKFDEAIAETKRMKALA

C=CCc1cccc(C)c1OCCCON1C(N)=NC(N)=NC1(C)C
active: growth inhibition [1] 95% | inhibition [2] 65% | growth inhibition [4] 94%
inactive: inhibition [3] -8% | outcome [5] | outcome [6] | outcome [7] | outcome [8]

CCOc1cc(C(=O)NC2CCN(Cc3ccccc3)CC2)ccc1-c1nc2cc(Cl)c(F)cc2[nH]1
inactive: inhibition [2] 13% | inhibition [3] 4% | outcome [5] | outcome [6] | outcome [7] | outcome [8]
active: growth inhibition [1] 51% | growth inhibition [4] 101%

COC(=O)C(Cc1ccccc1)C(CSCc1ccc(OC)cc1)C(=O)N[C@@H](C(=O)OC(C)(C)C)c1ccc(C(C)(C)C)cc1 (stereo partly drawn)
inactive: growth inhibition [1] 44% | inhibition [2] -1% | inhibition [3] 2% | outcome [5] | outcome [6] | outcome [7] | outcome [8]
active: growth inhibition [4] 93%

NC(=NCCc1ccc(Cl)cc1)c1ccc(Cl)c(Cl)c1
active: growth inhibition [4] 100%
inactive: growth inhibition [1] 42% | inhibition [2] 43% | inhibition [3] -1% | outcome [5] | outcome [6] | outcome [7] | outcome [8]

Cc1cccc2[nH]c(-c3cccc(-c4cccc(NC(=O)C(C)CN5CCN(C)CC5)c4)c3)nc12 (stereo not drawn)
active: growth inhibition [1] 99% | growth inhibition [4] 99%
inactive: inhibition [2] 17% | inhibition [3] 1% | outcome [5] | outcome [6] | outcome [7] | outcome [8]

CC(=O)Nc1ccc(C(=O)Nc2cccc(-c3ccc(-c4nc5ccc(C(F)(F)F)cc5[nH]4)s3)c2)cn1
active: growth inhibition [1] 98% | growth inhibition [4] 100%
inactive: inhibition [2] 42% | inhibition [3] 3% | outcome [5] | outcome [6] | outcome [7] | outcome [8]

CCOc1ccccc1NC(=O)Nc1ccc2c(c1)CCN(C1CCC1)CC2
inactive: growth inhibition [1] 2% | inhibition [2] 15% | inhibition [3] -3% | outcome [5] | outcome [6] | outcome [7] | outcome [8]
active: growth inhibition [4] 88%

CCN(CC)CCCN(C(=O)Nc1ccc(C#N)cc1)c1nc(-c2ccc(F)cc2)cs1
active: growth inhibition [1] 68% | growth inhibition [4] 99%
inactive: inhibition [2] 36% | inhibition [3] 0% | outcome [5] | outcome [6] | outcome [7] | outcome [8]

CC(C)CCNc1nc2ccccc2nc1Nc1cccc(C(F)(F)F)c1
active: growth inhibition [1] 99% | growth inhibition [4] 98%
inactive: inhibition [2] 12% | inhibition [3] 1% | outcome [5] | outcome [6] | outcome [7] | outcome [8]

CC(=O)Nc1nc(C(=O)Nc2cccc(-c3ccc(-c4nc5c(C)cccc5[nH]4)cc3)c2)cs1
inactive: inhibition [3] -3% | outcome [5] | outcome [6] | outcome [7] | outcome [8]
active: growth inhibition [1] 61% | inhibition [2] 100% | growth inhibition [4] 100%

CC(Cc1ccc(OCCN2CCN(c3ccc(Cl)cc3)CC2)cc1)NCC(O)c1cccc(C(F)(F)F)c1 (stereo not drawn)
inactive: inhibition [3] 1% | outcome [5] | outcome [6] | outcome [7] | outcome [8]
active: growth inhibition [1] 96% | inhibition [2] 97% | growth inhibition [4] 99%

CN1CCN(c2ccnc3ccc(NC(=O)Cc4ccc(Br)c5ccccc45)cc23)CC1
inactive: inhibition [2] 8% | inhibition [3] -3% | outcome [5] | outcome [6] | outcome [7] | outcome [8]
active: growth inhibition [1] 99% | growth inhibition [4] 96%

O=C(/C=C/c1ccc(Cl)c(Cl)c1)NCC1CCN(Cc2ccc(O)cc2)CC1
inactive: growth inhibition [1] -3% | inhibition [2] 4% | inhibition [3] 6% | outcome [5] | outcome [6] | outcome [7] | outcome [8]
active: growth inhibition [4] 98%

Cc1cc(NCCc2cccc(F)c2)nc(/N=C(\N)Nc2cccc(C(F)(F)F)c2)n1
active: growth inhibition [1] 99% | growth inhibition [4] 102%
inactive: inhibition [2] 42% | inhibition [3] -1% | outcome [5] | outcome [6] | outcome [7] | outcome [8]

O=C(c1ccc2ccccc2n1)N1CCCc2cc(Br)ccc21
active: growth inhibition [1] 74% | growth inhibition [4] 97%
inactive: inhibition [2] 19% | inhibition [3] -3% | outcome [5] | outcome [6] | outcome [7] | outcome [8]

O=C(Nc1cccc(-c2nn3ccccc3c2-c2ccnc(Nc3cccc(F)c3)n2)c1)c1c(F)ccc(F)c1F
active: growth inhibition [1] 73% | growth inhibition [4] 96%
inactive: inhibition [2] 33% | inhibition [3] -1% | outcome [5] | outcome [6] | outcome [7] | outcome [8]

NS(=O)(=O)c1cccc(-c2ccc3ncc(N4CCOCC4)nc3c2)c1
active: growth inhibition [1] 74% | growth inhibition [4] 96%
inactive: inhibition [2] 17% | inhibition [3] -4% | outcome [5] | outcome [6] | outcome [7] | outcome [8]

Oc1ccc(CCNc2nc(N/N=C/C=C/c3ccc(Cl)cc3)nc(N3CCNCC3)n2)cc1
active: growth inhibition [1] 52% | growth inhibition [4] 98%
inactive: inhibition [2] 17% | inhibition [3] 2% | outcome [5] | outcome [6] | outcome [7] | outcome [8]

CCC[C@@H]([C@@H](CC1CCCCC1)C(=O)N[C@H](C(=O)Nc1nccs1)C(C)(C)SC)N(O)C=O
active: growth inhibition [1] 98% | inhibition [2] 51% | growth inhibition [4] 97%
inactive: inhibition [3] 7% | outcome [5] | outcome [6] | outcome [7] | outcome [8]

COc1ccc(CNCc2ccc(-c3ccc(-c4nc5ccc(C(F)(F)F)cc5[nH]4)cc3)cc2)cc1
active: growth inhibition [1] 99% | inhibition [2] 75% | growth inhibition [4] 102%
inactive: inhibition [3] 7% | outcome [5] | outcome [6] | outcome [7] | outcome [8]

COc1cccc2sc(Nc3nc(-c4ccccn4)cs3)nc12
active: growth inhibition [1] 76% | growth inhibition [4] 94%
inactive: inhibition [2] 41% | inhibition [3] 4% | outcome [5] | outcome [6] | outcome [7] | outcome [8]

O=C(Nc1ccc(-c2ccc(-c3nc4ccccc4[nH]3)s2)cc1)c1ccncc1
active: growth inhibition [1] 95% | growth inhibition [4] 94%
inactive: inhibition [2] 21% | inhibition [3] -5% | outcome [5] | outcome [6] | outcome [7] | outcome [8]

CCCc1cccc(OC)c1OCCCON1C(N)=NC(N)=NC1(C)C
active: growth inhibition [1] 97% | inhibition [2] 65% | growth inhibition [4] 94%
inactive: inhibition [3] 5% | outcome [5] | outcome [6] | outcome [7] | outcome [8]

COc1cc(C(=O)N2CCOC(CCN3CCC(c4ccc(Cl)cc4)CC3)(c3ccc(Cl)c(Cl)c3)C2)cc(OC)c1OC (stereo not drawn)
inactive: inhibition [2] 44% | inhibition [3] 6% | outcome [5] | outcome [6] | outcome [7] | outcome [8]
active: growth inhibition [1] 80% | growth inhibition [4] 91%

CC(C)c1ccc(S(=O)(=O)N(c2ccc3c(c2)OCO3)C2CCN(Cc3ccccc3)C2)cc1 (stereo not drawn)
inactive: inhibition [2] 1% | inhibition [3] 0% | outcome [5] | outcome [6] | outcome [7] | outcome [8]
active: growth inhibition [1] 92% | growth inhibition [4] 100%

CCCCCCN1CCN(Cc2cccc(NC(=O)c3ccc(Cl)c(Cl)c3)c2)CC1
inactive: inhibition [2] 31% | inhibition [3] -4% | outcome [5] | outcome [6] | outcome [7] | outcome [8]
active: growth inhibition [1] 51% | growth inhibition [4] 85%

C[C@@H](Nc1nc(NCc2ccccc2)c2sccc2n1)c1ccccc1
inactive: inhibition [2] 31% | inhibition [3] -4% | outcome [5] | outcome [6] | outcome [7] | outcome [8]
active: growth inhibition [1] 75% | growth inhibition [4] 91%

CCCC(C)Nc1nc(C)cc(N[C@@H](Cc2ccccc2)C(=O)Nc2ccc(OC)cc2)n1 (stereo partly drawn)
inactive: inhibition [2] 24% | inhibition [3] -1% | outcome [5] | outcome [6] | outcome [7] | outcome [8]
active: growth inhibition [1] 72% | growth inhibition [4] 100%

FC(F)(F)c1ccc2nc(-c3cccc(-c4cccc(CNCCN5CCNCC5)c4)c3)[nH]c2c1
inactive: growth inhibition [1] 18% | inhibition [2] 29% | inhibition [3] 4% | outcome [5] | outcome [6] | outcome [7] | outcome [8]
active: growth inhibition [4] 92%

COc1ccc(C2C(C(=O)Nc3ccc(C)cc3Br)c3ccccc3C(=O)N2C)cc1 (stereo not drawn)
active: growth inhibition [4] 96%
inactive: growth inhibition [1] 2% | inhibition [2] 4% | inhibition [3] 6% | outcome [5] | outcome [6] | outcome [7] | outcome [8]

CCN(CC)CCN(Cc1ccc(-c2ccc(Cl)cc2)cc1)C(=O)Cn1cc(CN(C)C)c(=O)nc1SCc1ccc(F)cc1
active: growth inhibition [1] 99% | growth inhibition [4] 99%
inactive: inhibition [2] 49% | inhibition [3] 1% | outcome [5] | outcome [6] | outcome [7] | outcome [8]

COc1ccc(C#Cc2ccc(-c3c(C)[nH]c(C)c(Cl)c3=O)cc2)cc1
active: growth inhibition [1] 97% | growth inhibition [4] 97%
inactive: inhibition [2] -6% | inhibition [3] 2% | outcome [5] | outcome [6] | outcome [7] | outcome [8]

O=C(NCCc1ccccc1)N(Cc1ccc(-c2cccc(CN3CCNCC3)c2)cc1)C1CCN(Cc2ccccc2)CC1
inactive: growth inhibition [1] 29% | inhibition [2] 27% | inhibition [3] -1% | outcome [5] | outcome [6] | outcome [7] | outcome [8]
active: growth inhibition [4] 90%

c1ccc2[nH]c(-c3ccc(-c4ccc(CNCC5CCCO5)cc4)s3)nc2c1 (stereo not drawn)
inactive: inhibition [2] 27% | inhibition [3] 4% | outcome [5] | outcome [6] | outcome [7] | outcome [8]
active: growth inhibition [1] 87% | growth inhibition [4] 101%

COc1ccnc(NCCCNCc2cn(S(=O)(=O)c3ccccc3)c3ccccc23)c1
active: inhibition [2] 57% | growth inhibition [4] 99%
inactive: growth inhibition [1] 18% | inhibition [3] -2% | outcome [5] | outcome [6] | outcome [7] | outcome [8]

C#CCN(Cc1cc2c(=O)[nH]c(N)nc2cc1C)c1ccc(C(=O)N[C@@H](CCC(=O)O)C(=O)O)cc1
active: growth inhibition [1] 74% | growth inhibition [4] 92%
inactive: inhibition [2] 28% | inhibition [3] -1% | outcome [5] | outcome [6] | outcome [7] | outcome [8]
